Results: PubChem BioAssay (NCATS)
Records with an inconclusive call do not appear. The source made the active and inactive calls. Calls come from the whole dose curve; as a rule, active = well fitted curve in either direction with a large enough effect (not every such curve was filed as active); inconclusive = small, poorly fitted or top-dose-only effect, or another doubt; inactive = flat fitted curve, though single readings scatter.

Test: AP1 Signaling Pathway (AID 357)
Settings: ME-180 (cervical carcinoma) AP-1-bla reporter, EGF-induced, beta-lactamase ratio, 5 h; series mostly up to 38 µM
How it was run: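 AP-1-bla ME-180 cells with beta-lactamase reporter under AP-1 response element, stimulated with EC50 EGF; compounds titrated, 5 hours at 37 degrees Celsius. CCF4 read at 460/530 nm ratio; positive and negative modulators judged by AC50.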

SMILES	outcome
CCS(=O)(=O)Nc1cccc(C(=C2CCCCC2)c2cnc[nH]2)c1	inactive
Clc1cc(I)cc(Cl)c1NC1=NCCN1	inactive
NC(=O)c1cc(N2CC2)c([N+](=O)[O-])cc1[N+](=O)[O-]	inactive
N#CC(C#N)=Cc1cc(O)c(O)c(O)c1	inactive
CN1CCc2cc(O)cc3c2[C@H]1Cc1ccc(O)c(O)c1-3	inactive
O=[N+]([O-])c1cc(O)c(O)c([N+](=O)[O-])c1	inactive
Clc1ccc(N2C[C@H]3CC[C@@H](C2)N3)nn1	inactive
NCCc1c[nH]c2ccc(C(N)=O)cc12	inactive
Cc1[nH]c2ccc(O)cc2c1CCN	inactive
O=S1(=O)N(CCN2CC=C(c3c[nH]c4cc(F)ccc34)CC2)c2cccc3c2N1CCC3	inactive
NNC(N)=O	inactive
O=[N+]([O-])c1ccc2nc(N3CCNCC3)ccc2c1	inactive
CN(N=O)c1ccc(O)c(O)c1	inactive
NCCCP(=O)(O)O	inactive
CC(C)[C@@]1(NC(=O)[C@@H]2C[C@@H]3c4cccc5[nH]cc(c45)C[C@H]3N(C)C2)O[C@@]2(O)[C@@H]3CCCN3C(=O)[C@H](Cc3ccccc3)N2C1=O	inactive
CNC(=O)OCC[N+](C)(C)C	inactive
CCCN(CCC)[C@@H]1CCc2cccc(O)c2C1	inactive

SMILES	outcome
CC(C)NP(=O)(NC(C)C)OP(=O)(NC(C)C)NC(C)C	inactive
CCCN(CCC)CCc1c[nH]c2ccc(C(N)=O)cc12	inactive
C[N+](C)(C)CCOC(=O)CBr	inactive
NC(N)=NOCC[C@H](N)C(=O)O	inactive
CCCN(CCC)CCc1ccc(O)c(O)c1	inactive
CCC1(C)CC(=O)NC(=O)C1	inactive
CN1CCC(c2c[nH]c3ccc(O)cc23)CC1	inactive
C[N+](C)(C)CC#CCOC(=O)Nc1cccc(Cl)c1	inactive
C[N+]1(C)CCc2cc3c(cc2[C@H]1[C@@H]1OC(=O)c2c1ccc1c2OCO1)OCO3	inactive
NCCc1ccc(S(=O)(=O)F)cc1	inactive
c1ccc2cc(CC3=NCCN3)ccc2c1	inactive
NC(=O)COc1c(F)cc(SCCNS(=O)(=O)c2ccccc2)cc1F	inactive
O=S(=O)(O)c1cc(O)ccc1O	inactive
CP(=O)(O)C1=CCNCC1	inactive
CC(C)(C)c1cc(C=C(C#N)C#N)cc(C(C)(C)C)c1O	inactive
c1ccc2c(N3CCNCC3)cccc2c1	inactive
